Here are results for five molecules from PubChem BioAssay.

SMILES strings stand for the structures. Activity calls are given as the source filed them.

Assay [1] has as its target Albumin (Bos taurus) (UniProt P02769). Briefly: bovine serum albumin binders on microarray, profiling panel, artefact control for SMM control protein annotation, biochemical, small-molecule microarray, Alexa647 label, 635/667 nm fluorescence (AID 1118).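 Further: score merges 667 nm emission intensity and signal-to-noise per printed compound spot.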 The conditions noted are these: BSA-A647 binding, fluorescence 635 nm, higher = more signal.
Assay [2] in a line: small-molecule microarray binders of probe aXIP, primary screen, biochemical, NeuroSMM set, 635/667 nm fluorescence (AID 1119).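 Further: probe is the protein aXip251-270 applied at 1 µg/mL to compound-printed slides; binding of probe to printed compounds measured as 667 nm fluorescence plus signal to noise.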 Conditions: higher = more signal, called active from +8 up or from −8 down.
A short description of assay [3]: small-molecule binders of probe aNOTCH3, primary screen, biochemical, small-molecule microarray, 635/667 nm fluorescence (AID 1120).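 Further: probe is a biotin-tagged antibody raised against NOTCH3 rather than NOTCH3 protein; score merges spot fluorescence near 667 nm with spot signal to noise.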 The conditions noted are these: higher = more signal.
The nature of assay [4]: small-molecule binders of probe aNOTCH2, primary screen, biochemical, small-molecule microarray, 635/667 nm fluorescence (AID 1121).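 Further: score merges feature fluorescence read at 667 nm with its signal to noise.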 Conditions: higher = more signal.
For assay [5], the target named is Carbonic anhydrase 2 (Homo sapiens) (UniProt P00918). The experiment in a line: CAII small-molecule binders, profiling panel, biochemical, small-molecule microarray, Alexa647-labelled CAII (AID 1122). Conditions: CAII-A647 binding fluorescence, higher = more signal.
A short description of assay [6]: COS7 lysate on small-molecule microarray, probe aHis, 635 nm (AID 1123).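 Further: z-score combines 667nm fluorescence intensity with signal-to-noise per printed compound spot.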 The conditions noted are these: COS7 cell lysate, fluorescence, higher = more signal.
A short description of assay [7]: compound binding in COS7 lysate, probe aLAP1, primary screen, cell lysate, small-molecule microarray (AID 1124).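 Further: lysate comes from COS7 cells expressing LAP1 and is applied at 0.3 µg/mL; score merges spot fluorescence near 667 nm with signal-to-noise over triplicate slides.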 Conditions: probe aLAP1, fluorescence, higher = more signal.
The subject of assay [8] is Sam68 (KHDRBS1). The experiment in a line: Sam68 small-molecule binders, primary screen, biochemical, small-molecule microarray, 635 nm fluorescence (AID 1125).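 Further: score merges 667 nm channel intensity with signal to noise over triplicate slides.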 The conditions noted are these: small-molecule microarray binding, higher = more signal.
Assay [9] relates to Chordin-like protein 2 (CHRDL2). Briefly: CHRDL2 small-molecule binders, primary screen, biochemical, small-molecule microarray, 635 nm fluorescence (AID 1126).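 Further: printed compound slides probed with Chrdl2 protein at 4 µg/mL for 1 h at 4 C; score merges 667 nm emission intensity with signal to noise over three replicate slides.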 Conditions: small-molecule microarray binding, fluorescence 635 nm; higher = more signal.
Assay [10] addresses Concanavalin-A (Canavalia ensiformis) (UniProt P02866). Briefly: ConA small-molecule binders, primary screen, artefact control for SMM control protein annotation, biochemical, small-molecule microarray, Alexa647 label, 635 nm (AID 1127).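 Further: z combines 667 nm emission intensity with signal-to-noise across three replicate slides.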 The conditions noted are these: ConA-A647 binding fluorescence, higher = more signal.
Assay [11] in a line: anti-His antibody binders, primary screen, artefact control for SMM control protein annotation, biochemical, small-molecule microarray, 635 nm fluorescence (AID 1128).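 Further: score merges feature fluorescence with signal-to-noise for each printed compound spot.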 The conditions noted are these: anti-His Alexa647 antibody binding, higher = more signal.
Assay [12] has as its system Human papillomavirus type 1a E7 protein (residues 1-88). The experiment in a line: HPV1a E7 small-molecule binders, primary screen, biochemical, small-molecule microarray, residues 1-88, 635 nm (AID 1129). The conditions noted are these: small-molecule microarray binding, fluorescence 635 nm; higher = more signal.
Assay [13] concerns the target Focal adhesion kinase 1 (Homo sapiens) (UniProt Q05397). Briefly: small-molecule microarray binders of FAK, primary screen, biochemical, 635/667 nm fluorescence, BSA, DTT (AID 1130).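 Further: composite of spot emission at 667 nm and signal to noise over triplicate slides.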 The conditions noted are these: PTK2 binding, 635 nm fluorescence, higher = more signal.
The test system of assay [14] is Fibrinogen (Alexa647-labelled). The experiment in a line: fibrinogen binders on compound microarrays, profiling panel, artefact control for SMM control-protein annotation, biochemical, small-molecule microarray, 635/667 nm fluorescence (AID 1131).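 Further: z-score merges 667 nm fluorescence with per-spot signal-to-noise over triplicate slides.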 Conditions: fibrinogen-A647 binding fluorescence, higher = more signal.
For assay [15], the target named is Follistatin (Homo sapiens) (UniProt P19883). Briefly: follistatin binders on small-molecule microarrays, primary screen, biochemical, small-molecule microarray, 635/667 nm fluorescence (AID 1132). Conditions: FST binding, 635 nm fluorescence, higher = more signal.
Follistatin (Homo sapiens), sequence (P19883 whole entry, looked up): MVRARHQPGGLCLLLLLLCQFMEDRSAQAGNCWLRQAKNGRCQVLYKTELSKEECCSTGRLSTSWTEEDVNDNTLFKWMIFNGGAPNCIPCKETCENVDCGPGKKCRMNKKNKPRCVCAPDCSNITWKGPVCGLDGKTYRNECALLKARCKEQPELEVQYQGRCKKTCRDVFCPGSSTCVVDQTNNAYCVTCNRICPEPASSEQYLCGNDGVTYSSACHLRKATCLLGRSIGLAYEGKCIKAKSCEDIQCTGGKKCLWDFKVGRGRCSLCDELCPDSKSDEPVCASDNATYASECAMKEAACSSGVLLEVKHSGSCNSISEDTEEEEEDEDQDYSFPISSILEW
The target in assay [16] is Fibroblast growth factor 2 (Homo sapiens) (UniProt P09038). Briefly: FGF2 binders on small-molecule microarrays, primary screen, biochemical, small-molecule microarray, 635/667 nm fluorescence (AID 1133). The conditions noted are these: small-molecule microarray binding, FGF2, fluorescence 635/667; higher = more signal.
Fibroblast growth factor 2 (Homo sapiens), sequence (P09038 whole entry, looked up): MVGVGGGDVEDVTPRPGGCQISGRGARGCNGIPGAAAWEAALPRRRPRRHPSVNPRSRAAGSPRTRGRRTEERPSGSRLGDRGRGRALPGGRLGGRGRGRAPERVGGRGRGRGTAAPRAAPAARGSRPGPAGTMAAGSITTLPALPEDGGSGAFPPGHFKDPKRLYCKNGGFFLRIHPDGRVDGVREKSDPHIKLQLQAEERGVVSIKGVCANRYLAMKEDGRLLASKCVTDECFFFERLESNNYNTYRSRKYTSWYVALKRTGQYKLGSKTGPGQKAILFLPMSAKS
A short description of assay [17]: mitochondrial membrane potential change in A549 cells, profiling panel, cell-based, JC-1 fluorescence, basal, 24 h, 100 nL (AID 1138).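 Further: A549 lung adenocarcinoma cells under basal conditions with no added stimulus; test concentration not given here.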 Conditions: higher = more signal.
For assay [18], the system named is Lefty1. The experiment in a line: Lefty1 binders on small-molecule microarrays, primary screen, biochemical, small-molecule microarray, 635/667 nm fluorescence (AID 1139). The conditions noted are these: small-molecule microarray binding, fluorescence 635/667; higher = more signal.
Assay [19] deals with wheat germ agglutinin (Triticum aestivum), Alexa647-labelled. Briefly: wheat germ agglutinin binders on compound microarrays, profiling panel, artefact control for SMM control-protein annotation, biochemical, small-molecule microarray, 635/667 nm fluorescence (AID 1140).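 Further: score merges 667 nm feature emission with signal to noise over triplicate slides.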 Conditions: WGA-A647 binding, 635 nm fluorescence, higher = more signal.
Assay [20] has as its target Luciferin 4-monooxygenase (Photinus pyralis) (UniProt P08659). Briefly: firefly luciferase enzyme inhibitors, primary screen, biochemical, luminescence, purified enzyme, 2006 set (AID 1141).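 Further: cell-free assay with purified firefly luciferase at 100 ng per well in PBS; test concentration not given here.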 Conditions: SteadyGlo luminescence, 30 min, higher = more signal, called active from +8 up or from −8 down.

Focal adhesion kinase 1 (Homo sapiens), sequence (Q05397 whole entry, looked up): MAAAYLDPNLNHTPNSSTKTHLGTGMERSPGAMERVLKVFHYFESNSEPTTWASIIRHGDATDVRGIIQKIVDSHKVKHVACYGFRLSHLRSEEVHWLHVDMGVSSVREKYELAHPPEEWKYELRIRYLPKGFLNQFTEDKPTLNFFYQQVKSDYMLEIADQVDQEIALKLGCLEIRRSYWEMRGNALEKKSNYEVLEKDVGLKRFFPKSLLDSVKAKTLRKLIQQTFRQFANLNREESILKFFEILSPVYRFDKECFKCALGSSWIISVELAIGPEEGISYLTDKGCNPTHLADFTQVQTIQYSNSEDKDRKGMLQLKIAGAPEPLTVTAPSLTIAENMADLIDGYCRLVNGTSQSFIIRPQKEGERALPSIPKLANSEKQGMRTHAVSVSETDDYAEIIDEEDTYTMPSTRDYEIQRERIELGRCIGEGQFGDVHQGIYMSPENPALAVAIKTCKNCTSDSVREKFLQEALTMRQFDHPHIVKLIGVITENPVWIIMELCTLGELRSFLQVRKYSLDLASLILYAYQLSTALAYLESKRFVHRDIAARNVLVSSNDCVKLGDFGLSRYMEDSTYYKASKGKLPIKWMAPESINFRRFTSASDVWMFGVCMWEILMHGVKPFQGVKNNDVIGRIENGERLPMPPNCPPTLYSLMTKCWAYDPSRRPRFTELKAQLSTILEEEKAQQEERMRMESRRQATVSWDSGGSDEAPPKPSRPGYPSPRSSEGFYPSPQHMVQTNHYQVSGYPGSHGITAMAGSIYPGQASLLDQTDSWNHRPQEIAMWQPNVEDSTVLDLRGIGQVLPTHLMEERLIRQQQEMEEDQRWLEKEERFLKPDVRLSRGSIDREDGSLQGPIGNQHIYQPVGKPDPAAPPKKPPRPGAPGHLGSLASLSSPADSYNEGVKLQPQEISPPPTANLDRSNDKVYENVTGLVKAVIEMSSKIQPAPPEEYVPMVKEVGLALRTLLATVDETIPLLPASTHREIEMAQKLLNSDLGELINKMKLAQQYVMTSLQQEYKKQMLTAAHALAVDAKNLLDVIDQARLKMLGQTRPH
Luciferin 4-monooxygenase (Photinus pyralis), sequence (P08659 whole entry, looked up): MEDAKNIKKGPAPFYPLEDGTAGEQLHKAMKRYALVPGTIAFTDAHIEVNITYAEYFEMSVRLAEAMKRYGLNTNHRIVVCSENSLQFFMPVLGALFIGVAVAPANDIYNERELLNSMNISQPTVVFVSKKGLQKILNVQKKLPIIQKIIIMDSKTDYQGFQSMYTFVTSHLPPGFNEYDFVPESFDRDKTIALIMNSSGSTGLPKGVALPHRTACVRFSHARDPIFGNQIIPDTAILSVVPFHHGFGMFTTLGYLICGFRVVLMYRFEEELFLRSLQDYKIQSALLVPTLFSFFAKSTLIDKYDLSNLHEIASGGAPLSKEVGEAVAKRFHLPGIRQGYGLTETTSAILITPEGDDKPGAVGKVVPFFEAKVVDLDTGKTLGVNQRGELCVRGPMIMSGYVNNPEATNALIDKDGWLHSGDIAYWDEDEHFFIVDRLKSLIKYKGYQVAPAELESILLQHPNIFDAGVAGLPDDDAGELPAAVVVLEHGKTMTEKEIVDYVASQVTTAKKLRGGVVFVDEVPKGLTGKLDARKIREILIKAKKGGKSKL
Concanavalin-A (Canavalia ensiformis), sequence (P02866 whole entry, looked up): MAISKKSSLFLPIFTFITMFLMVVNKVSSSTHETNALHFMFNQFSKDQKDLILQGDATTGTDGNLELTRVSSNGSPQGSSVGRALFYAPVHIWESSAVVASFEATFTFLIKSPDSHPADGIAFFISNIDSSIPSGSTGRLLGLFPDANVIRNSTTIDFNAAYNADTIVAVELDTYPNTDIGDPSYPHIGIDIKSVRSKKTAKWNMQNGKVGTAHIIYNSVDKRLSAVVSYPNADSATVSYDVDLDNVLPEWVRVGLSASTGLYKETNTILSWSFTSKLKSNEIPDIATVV
Albumin (Bos taurus), sequence (P02769 whole entry, looked up): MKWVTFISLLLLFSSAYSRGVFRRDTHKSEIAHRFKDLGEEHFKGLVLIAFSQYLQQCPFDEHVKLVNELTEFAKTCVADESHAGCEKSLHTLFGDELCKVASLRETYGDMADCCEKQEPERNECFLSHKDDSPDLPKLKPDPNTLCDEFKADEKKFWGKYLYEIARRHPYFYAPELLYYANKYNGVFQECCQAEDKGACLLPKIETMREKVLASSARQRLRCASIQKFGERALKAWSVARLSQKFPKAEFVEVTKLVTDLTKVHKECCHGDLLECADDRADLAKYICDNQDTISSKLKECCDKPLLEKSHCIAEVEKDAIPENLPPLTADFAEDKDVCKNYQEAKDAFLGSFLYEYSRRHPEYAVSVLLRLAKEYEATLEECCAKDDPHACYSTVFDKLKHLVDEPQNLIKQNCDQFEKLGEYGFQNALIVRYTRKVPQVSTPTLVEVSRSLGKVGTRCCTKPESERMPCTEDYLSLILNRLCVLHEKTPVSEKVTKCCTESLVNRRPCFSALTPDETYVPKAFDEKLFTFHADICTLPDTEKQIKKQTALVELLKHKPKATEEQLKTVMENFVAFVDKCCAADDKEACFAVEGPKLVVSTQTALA

For the molecule `CCN1C(=O)[C@H]2[C@H]3[C@H](O)[C@H](O)CC(=NOC[C@@H](C)[C@H](OCc4ccccc4)C(C)C)[C@@H]3CC[C@H]2C1=O`, the composite z-score in [1] was 0.665; in assay [3], -0.152; in assay [4], -0.131; in [5] it was -0.0205; in assay [6] it was 0.276; in [7] it was -0.504. In addition, the composite z-score in assay [8] was 0.614; in assay [9], -0.13; in [10], -0.223; in [11], 0.0486; in [12] it was 0.472; in [13], -0.0745. For the same molecule, the composite z-score was 0.58 in assay [14]; -0.0316 in [15]; -0.109 in assay [16]; 0.192 in assay [18]; 0.564 in assay [19]. Moreover, the composite Z-score in [2] was 0.0576 (inactive). Besides, the figures for the z-score in assay [17] and in [20] were -0.925 and 0.646 (inactive), respectively.

As to `O=C1[C@H]2[C@H]3[C@H](O)[C@H](O)CC(=NO[C@@H]4O[C@H](CO)[C@@H](O)[C@H](O)[C@H]4O)[C@H]3CC[C@H]2C(=O)N1Cc1ccccc1`, the composite z-score was -0.258 in assay [1]; 0.0145 in assay [3]; -0.127 in [4]; -0.457 in [5]; 0.904 in [6]; 0.0052 in assay [7]. Moreover, the composite z-score in assay [8] was 1.32; in assay [9] it was -0.564; in assay [10], 0.0723; in assay [11], 0.0948; in assay [12] it was 0.768; in assay [13], 0.0406. Also, the composite z-score in assay [14] was -0.187; in assay [15], -0.179; in assay [16], 0.389; in [18], 0.358; in [19], -0.0816. The composite Z-score in [2] is -0.304 (inactive). Moreover, the z-score in assay [17] was -0.252; in assay [20], 0.589 (inactive).

As for `O=C1[C@H]2[C@H]3[C@H](O)[C@H](O)CC(=NOCc4ccccc4)[C@@H]3CC[C@H]2C(=O)N1Cc1ccccc1`, the composite z-score in assay [1] is 0.55; in assay [3] it was -0.0043; in assay [4] it was -0.14; in assay [5] it was 0.251; in assay [6], -0.256; in assay [7], -0.355. Besides, the composite z-score was 0.598 in assay [8]; 0.417 in [9]; -0.0677 in assay [10]; -0.0529 in assay [11]; 0.719 in assay [12]; 0.166 in assay [13]. Further, the composite z-score is -0.757 in [14]; 0.371 in assay [15]; 0.47 in [16]; 0.597 in assay [18]; 0.0885 in assay [19]. Besides, the composite Z-score in assay [2] is -0.119 (inactive). Also, the z-score in [17] is -0.806; in assay [20] it was 1.09 (inactive).

As to `C[C@@H]1C=CCC(=O)OC[C@H](C)C(=O)N[C@@H](C)C(=O)OC1`, the composite z-score was -0.171 in [1]; -0.0647 in [3]; -0.144 in assay [4]; -0.385 in assay [5]; -0.466 in assay [6]; 0.369 in assay [7]. The composite z-score in [8] is 0.175; in assay [9], 0.71; in assay [10] it was 0.155; in assay [11], -0.181; in assay [12] it was -0.479; in [13], 1.32. In addition, the composite z-score is -0.096 in assay [14]; 0.302 in [15]; 1.09 in assay [16]; 0.921 in assay [18]; -0.323 in [19]. Also, the composite Z-score in [2] was 0.215 (inactive). Besides, the z-score in [17] was -0.944; in [20] it was 1.04 (inactive).

As for `O=C1O[C@@H](c2ccccc2)[C@@H](c2ccccc2)N2[C@@H](c3ccc(OCCO)cc3)[C@]3(C(=O)Nc4ccccc43)[C@@H](C(=O)N3CCN(c4ncccn4)CC3)[C@H]12`, the composite z-score is 0.162 in assay [1]; 0.0824 in assay [3]; -0.091 in assay [4]; 0.403 in assay [5]; 1.84 in assay [6]; 0.88 in [7]. The composite z-score is 1.3 in assay [8]; 0.902 in assay [9]; 1.15 in assay [10]; 1.08 in [11]; 1.18 in assay [12]; 0.687 in [13]. For the same molecule, the composite z-score in assay [14] is 0.489; in assay [15], 1.28; in assay [16], 1.17; in assay [18], 1.19; in assay [19], 0.929. Moreover, in assay [2], the composite Z-score was 0.338 (inactive). Besides, the z-score in [17] is -0.473; in assay [20], -1.4 (inactive).
